Reference: the supplement of paper PMC6992640

Assays:
Experiment in all cases: cell viability of combination (% of vehicle); higher = less cytotoxic
Settings in all cases: 1 µM; 72 h; partner dose: 10 nM
[1] = test system: HCI01 (cells of a triple-negative basal-like breast cancer xenograft)
Procedure: (§1)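 PDX cells were treated for 72 h with each drug at 1 µM plus carfilzomib (10 nM; 100 nM for WHIM2). Luciferase viability is expressed as percent of vehicle.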

[2] = test system: UCD52 (cells of a triple-negative basal-like breast cancer xenograft)
Procedure: as §1

[3] = test system: WHIM30 (cells of a triple-negative basal-like breast cancer xenograft)
Procedure: as §1

Structure (SMILES) | cell viability of combination [1] | cell viability of combination [2] | cell viability of combination [3]
Cl.O.O=C1Cc2cc(CCN3CCN(c4nsc5ccccc45)CC3)c(Cl)cc2N1 [Ziprasidone hydrochloride monohydrate] + CC(C)C[C@H](NC(=O)[C@H](CCc1ccccc1)NC(=O)CN1CCOCC1)C(=O)N[C@@H](Cc1ccccc1)C(=O)N[C@@H](CC(C)C)C(=O)[C@@]1(C)CO1 [Carfilzomib] | 79.6 | 64.2 | –
CC(=O)C1(O)Cc2c(O)c3c(c(O)c2C(OC2CC(N)C(O)C(C)O2)C1)C(=O)c1ccccc1C3=O.Cl (configuration not stated) [Idarubicin HCl] + CC(C)C[C@H](NC(=O)[C@H](CCc1ccccc1)NC(=O)CN1CCOCC1)C(=O)N[C@@H](Cc1ccccc1)C(=O)N[C@@H](CC(C)C)C(=O)[C@@]1(C)CO1 [Carfilzomib] | 187 | 21.1 | –
CNC(=O)c1cc(Oc2ccc(NC(=O)Nc3ccc(Cl)c(C(F)(F)F)c3)cc2)ccn1.Cc1ccc(S(=O)(=O)O)cc1 [Sorafenib Tosylate] + CC(C)C[C@H](NC(=O)[C@H](CCc1ccccc1)NC(=O)CN1CCOCC1)C(=O)N[C@@H](Cc1ccccc1)C(=O)N[C@@H](CC(C)C)C(=O)[C@@]1(C)CO1 [Carfilzomib] | 70.3 | 52.6 | –
O=C(NC1CCN(CCCCC2(C(=O)NCC(F)(F)F)c3ccccc3-c3ccccc32)CC1)c1ccccc1-c1ccc(C(F)(F)F)cc1 [Lomitapide] + CC(C)C[C@H](NC(=O)[C@H](CCc1ccccc1)NC(=O)CN1CCOCC1)C(=O)N[C@@H](Cc1ccccc1)C(=O)N[C@@H](CC(C)C)C(=O)[C@@]1(C)CO1 [Carfilzomib] | 84.9 | 38.9 | –
CN(C)CCOc1ccc(C(=C(CCCl)c2ccccc2)c2ccccc2)cc1.O=C(O)CC(O)(CC(=O)O)C(=O)O [Toremifene Citrate] + CC(C)C[C@H](NC(=O)[C@H](CCc1ccccc1)NC(=O)CN1CCOCC1)C(=O)N[C@@H](Cc1ccccc1)C(=O)N[C@@H](CC(C)C)C(=O)[C@@]1(C)CO1 [Carfilzomib] | 103 | 70.2 | 17.1
COc1ccc2c(O[C@H]3CC4C(=O)N(C)CCCC/C=C\[C@H]5C[C@@]5(C(=O)NS(=O)(=O)C5CC5)NC(=O)[C@@H]4C3)cc(-c3nc(C(C)C)cs3)nc2c1C (some centres not stated) [Simeprevir] + CC(C)C[C@H](NC(=O)[C@H](CCc1ccccc1)NC(=O)CN1CCOCC1)C(=O)N[C@@H](Cc1ccccc1)C(=O)N[C@@H](CC(C)C)C(=O)[C@@]1(C)CO1 [Carfilzomib] | 82.7 | 62.5 | 22.1
COc1ncc(-c2ccc3nccc(-c4ccnnc4)c3c2)cc1NS(=O)(=O)c1ccc(F)cc1F + CC(C)C[C@H](NC(=O)[C@H](CCc1ccccc1)NC(=O)CN1CCOCC1)C(=O)N[C@@H](Cc1ccccc1)C(=O)N[C@@H](CC(C)C)C(=O)[C@@]1(C)CO1 [Carfilzomib] | 37.6 | 17.6 | –
CS(=O)(=O)CCNCc1ccc(-c2ccc3ncnc(Nc4ccc(OCc5cccc(F)c5)c(Cl)c4)c3c2)o1.Cc1ccc(S(=O)(=O)O)cc1.Cc1ccc(S(=O)(=O)O)cc1 [Lapatinib Ditosylate] + CC(C)C[C@H](NC(=O)[C@H](CCc1ccccc1)NC(=O)CN1CCOCC1)C(=O)N[C@@H](Cc1ccccc1)C(=O)N[C@@H](CC(C)C)C(=O)[C@@]1(C)CO1 [Carfilzomib] | 69.5 | 47.7 | 23.7
CC[C@@]1(O)C(=O)OCc2c1cc1n(c2=O)Cc2cc3c(CN(C)C)c(O)ccc3nc2-1.Cl [Topotecan HCl] + CC(C)C[C@H](NC(=O)[C@H](CCc1ccccc1)NC(=O)CN1CCOCC1)C(=O)N[C@@H](Cc1ccccc1)C(=O)N[C@@H](CC(C)C)C(=O)[C@@]1(C)CO1 [Carfilzomib] | 55.9 | 54.7 | 7.58
Nc1ccc2cc3ccc([NH3+])cc3nc2c1.Nc1ccc2cc3ccc([NH3+])cc3nc2c1.O=S(=O)([O-])[O-] [Proflavine Hemisulfate] + CC(C)C[C@H](NC(=O)[C@H](CCc1ccccc1)NC(=O)CN1CCOCC1)C(=O)N[C@@H](Cc1ccccc1)C(=O)N[C@@H](CC(C)C)C(=O)[C@@]1(C)CO1 [Carfilzomib] | 78 | 94 | –
COC(=O)NC(C(=O)NC(Cc1ccccc1)C(O)CN(Cc1ccc(-c2ccccn2)cc1)NC(=O)C(NC(=O)OC)C(C)(C)C)C(C)(C)C (configuration not stated) [Atazanavir] + CC(C)C[C@H](NC(=O)[C@H](CCc1ccccc1)NC(=O)CN1CCOCC1)C(=O)N[C@@H](Cc1ccccc1)C(=O)N[C@@H](CC(C)C)C(=O)[C@@]1(C)CO1 [Carfilzomib] | 79.8 | 63.2 | 24.5
Cc1cccc(CN2CCN(C(c3ccccc3)c3ccc(Cl)cc3)CC2)c1.Cl.Cl (configuration not stated) [Meclizine 2HCl] + CC(C)C[C@H](NC(=O)[C@H](CCc1ccccc1)NC(=O)CN1CCOCC1)C(=O)N[C@@H](Cc1ccccc1)C(=O)N[C@@H](CC(C)C)C(=O)[C@@]1(C)CO1 [Carfilzomib] | 105 | 57.2 | –
CCc1cnn2c(NCc3ccc[n+]([O-])c3)cc(N3CCCCC3CCO)nc12 (configuration not stated) + CC(C)C[C@H](NC(=O)[C@H](CCc1ccccc1)NC(=O)CN1CCOCC1)C(=O)N[C@@H](Cc1ccccc1)C(=O)N[C@@H](CC(C)C)C(=O)[C@@]1(C)CO1 [Carfilzomib] | 33.6 | 23.7 | –
CC[C@H](C)[C@H]1O[C@]2(CC[C@@H]1C)C[C@@H]1C[C@@H](C/C=C(\C)[C@@H](O[C@H]3C[C@H](OC)[C@@H](O[C@H]4C[C@H](OC)[C@@H](O)[C@H](C)O4)[C@H](C)O3)[C@@H](C)/C=C/C=C3\CO[C@@H]4[C@H](O)C(C)=C[C@@H](C(=O)O1)[C@]34O)O2 [Ivermectin] + CC(C)C[C@H](NC(=O)[C@H](CCc1ccccc1)NC(=O)CN1CCOCC1)C(=O)N[C@@H](Cc1ccccc1)C(=O)N[C@@H](CC(C)C)C(=O)[C@@]1(C)CO1 [Carfilzomib] | 92.6 | 43 | 20.6
CS(=O)(=O)O.Cc1c(O)cccc1C(=O)NC(CSc1ccccc1)C(O)CN1CC2CCCCC2CC1C(=O)NC(C)(C)C (configuration not stated) [Nelfinavir Mesylate] + CC(C)C[C@H](NC(=O)[C@H](CCc1ccccc1)NC(=O)CN1CCOCC1)C(=O)N[C@@H](Cc1ccccc1)C(=O)N[C@@H](CC(C)C)C(=O)[C@@]1(C)CO1 [Carfilzomib] | 80.3 | 57.2 | –
CC(C)CC(NC(=O)C(NC(=O)c1cccc(-c2ccccc2)n1)C(C)O)B(O)O (configuration not stated) + CC(C)C[C@H](NC(=O)[C@H](CCc1ccccc1)NC(=O)CN1CCOCC1)C(=O)N[C@@H](Cc1ccccc1)C(=O)N[C@@H](CC(C)C)C(=O)[C@@]1(C)CO1 [Carfilzomib] | 42.4 | 20.1 | –
CC(NCCCc1cccc(C(F)(F)F)c1)c1cccc2ccccc12 (configuration not stated) [Cinacalcet] + CC(C)C[C@H](NC(=O)[C@H](CCc1ccccc1)NC(=O)CN1CCOCC1)C(=O)N[C@@H](Cc1ccccc1)C(=O)N[C@@H](CC(C)C)C(=O)[C@@]1(C)CO1 [Carfilzomib] | 82.4 | 56.1 | –
C=C1C(=CC=C2CCCC3(C)C2CCC3C(C)C=CC(C)C(C)C)CC(O)CC1O (configuration not stated) [Doxercalciferol] + CC(C)C[C@H](NC(=O)[C@H](CCc1ccccc1)NC(=O)CN1CCOCC1)C(=O)N[C@@H](Cc1ccccc1)C(=O)N[C@@H](CC(C)C)C(=O)[C@@]1(C)CO1 [Carfilzomib] | 67 | 44 | –
[O-]n1ccccc1=S.[O-]n1ccccc1=S.[Zn+2] [Zinc Pyrithione] + CC(C)C[C@H](NC(=O)[C@H](CCc1ccccc1)NC(=O)CN1CCOCC1)C(=O)N[C@@H](Cc1ccccc1)C(=O)N[C@@H](CC(C)C)C(=O)[C@@]1(C)CO1 [Carfilzomib] | 68.3 | 42.8 | –
CNC(=O)c1cc(Oc2ccc(NC(=O)Nc3ccc(Cl)c(C(F)(F)F)c3)c(F)c2)ccn1.Cl [Regorafenib hydrochloride] + CC(C)C[C@H](NC(=O)[C@H](CCc1ccccc1)NC(=O)CN1CCOCC1)C(=O)N[C@@H](Cc1ccccc1)C(=O)N[C@@H](CC(C)C)C(=O)[C@@]1(C)CO1 [Carfilzomib] | 77.7 | 52.7 | 32.8
CCC(=C(c1ccccc1)c1ccc(OCCN(C)C)cc1)c1ccccc1.O=C(O)CC(O)(CC(=O)O)C(=O)O [Tamoxifen Citrate] + CC(C)C[C@H](NC(=O)[C@H](CCc1ccccc1)NC(=O)CN1CCOCC1)C(=O)N[C@@H](Cc1ccccc1)C(=O)N[C@@H](CC(C)C)C(=O)[C@@]1(C)CO1 [Carfilzomib] | 90.4 | 71.2 | 23.8
CCCCCCCCOc1ccccc1C(=O)Nc1ccc(C(=O)OCC[N+](C)(CC)CC)cc1.[Br-] [Otilonium Bromide] + CC(C)C[C@H](NC(=O)[C@H](CCc1ccccc1)NC(=O)CN1CCOCC1)C(=O)N[C@@H](Cc1ccccc1)C(=O)N[C@@H](CC(C)C)C(=O)[C@@]1(C)CO1 [Carfilzomib] | 81.5 | 67 | –
